Compound activity from PubChem BioAssay.
Many of the other results were omitted from the sample, so hits are more common in it than they were.
ST2 inh – inhibitors of human ST2 (IL1RL1) binding to IL-33, primary screen, biochemical, AlphaLISA; AID 1259354, 2018; AlphaLISA ST2-Fc/biotin-IL-33 interaction, 1 h; inhibition, % for hits at 17 µM; Interleukin-1 receptor-like 1 (Homo sapiens), Q01638; actives 2.3% (n = 78,000); in the data active means inhibition above about 30%
Target sequence (Q01638 whole entry, looked up): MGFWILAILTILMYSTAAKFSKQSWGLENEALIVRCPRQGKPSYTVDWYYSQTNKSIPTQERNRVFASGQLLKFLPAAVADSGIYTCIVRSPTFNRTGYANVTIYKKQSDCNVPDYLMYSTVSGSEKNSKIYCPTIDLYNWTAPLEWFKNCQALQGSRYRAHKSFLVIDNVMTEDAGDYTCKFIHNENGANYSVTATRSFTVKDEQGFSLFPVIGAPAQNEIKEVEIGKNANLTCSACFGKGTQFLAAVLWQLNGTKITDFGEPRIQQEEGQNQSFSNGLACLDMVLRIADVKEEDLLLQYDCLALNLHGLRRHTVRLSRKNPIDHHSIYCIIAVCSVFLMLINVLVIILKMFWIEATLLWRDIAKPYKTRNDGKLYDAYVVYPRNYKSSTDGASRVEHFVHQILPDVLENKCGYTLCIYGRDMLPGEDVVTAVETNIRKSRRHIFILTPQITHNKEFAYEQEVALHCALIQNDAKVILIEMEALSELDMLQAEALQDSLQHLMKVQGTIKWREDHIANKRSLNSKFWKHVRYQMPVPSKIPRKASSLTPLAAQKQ
Numbers without * were called inactive; i = inactive; ! = not active in a repeat.

SMILES	ST2 inh
COc1ccc(OC)c(S(=O)(=O)Nc2ccc(F)cc2F)c1	i
Cc1[nH]nc(NN)c1Cl	55.0%*
COc1ccccc1Nc1nc(-c2ccc(F)cc2)cs1	i
Cc1ccc(-n2c(C)cc(C(=O)CN3CCC(C)CC3)c2C)cc1	i
COc1ccc(-c2csc(NC(=O)c3cc(=O)c4ccccc4o3)n2)cc1	i
O=C(Nc1nc(-c2ccc3c(c2)OCO3)cs1)c1cc(=O)c2ccccc2o1	45.0%*!
N#Cc1c(NC(=O)c2cc(-c3ccc(F)cc3)on2)sc2c1CCCC2	i
COc1ccc(C(=O)Nc2ccc(Cl)cn2)cc1OC	i
CCOc1ccc(N2C(=O)CC(N3CCN(c4ccc(F)cc4)CC3)C2=O)cc1 (configuration not stated)	i
Cc1ccc2nc(NC(C)C(=O)O)nc(-c3ccccc3)c2c1 (configuration not stated)	i
CCCS(=O)(=O)N1CCCC(CCc2ccc(OC)cc2)C1 (configuration not stated)	i
COc1ccc(/C=C2/SC(=Nc3ccccc3)NC2=O)c(OC)c1OC	45.0%*
CCCOc1cccc(C(=O)Nc2ccc(C)cc2[N+](=O)[O-])c1	32.0%*
O=C(Nc1ccccc1C(=O)O)c1cccc(S(=O)(=O)N2CCOCC2)c1	i
N#Cc1ccc(Oc2ccc(C(=O)c3ccccc3)cc2)cc1C#N	i
Cc1ccc(NCCCNC(=O)c2ccc(=O)n(C)c2)nc1	i
COc1cc(C(=O)N2CCN(Cc3cccc([N+](=O)[O-])c3)CC2)cc(OC)c1OC	i
C/C(Cl)=C\CN1C(=O)C(=O)c2cccc(C)c21	54.0%*
COc1ccc(CN2C[C@H](O)C[C@H]2c2nc(-c3ccc(OC(F)(F)F)cc3)no2)cc1	31.0%*
Clc1ccc2nc(-c3ccco3)c(Nc3ccc4c(c3)OCO4)n2c1	i
Cc1ccc(S(=O)(=O)Nc2ccc3oc(C)c(C(=O)OCc4ccccc4)c3c2)cc1	i
CCn1c(=O)c(-c2ccc3ccccc3n2)cc2cc(Br)ccc21	36.0%*
O=C(Cc1c(C(=O)O)[nH]c2ccc(Cl)cc12)Nc1nc2ccccc2s1	i
Cc1ccc(C)c(S(=O)(=O)N=C2C=C(Br)C(=O)c3ccccc32)c1	34.0%*
COC(=O)C1C(=O)C2=C(CC1C)NC(C)=C(C(=O)OCc1ccccc1)C2c1ccccc1F (configuration not stated)	i
SMILES	ST2 inh
CC(C(=O)N(C)CCC(C)(C)O)N1CCCC1 (configuration not stated)	i
COc1ccc(/C=C(\C#N)c2ccc([N+](=O)[O-])cc2)c(OC)c1	48.0%*
CCCCC(=O)Nc1ccc(NC(=O)c2ccc(F)cc2)cc1OC	i
COc1cc(C)c(/C=C2/N=C(c3ccccc3)OC2=O)cc1C(C)C	i
COc1cc(/C=C2/NC(=O)N(Cc3ccc(Cl)cc3)C2=O)cc(Br)c1OC	i
O=c1oc(-c2ccccc2[N+](=O)[O-])nc2ccc(I)cc12	i
Cc1ccc([N+](=O)[O-])cc1N1C(=O)CC(Nc2ccc(N3CCOCC3)cc2)C1=O (configuration not stated)	52.0%*
CC1=CC(C)(C)Nc2ccc(OC(=O)c3ccc4c(c3)OCO4)cc21	30.0%*
OC1(c2ccccc2)CCN(c2nccc(CCC(F)(F)F)n2)C1 (configuration not stated)	i
O=[N+]([O-])c1ccc(N2CCN(c3ccccc3)CC2)c(S(=O)(=O)N2CCCCC2)c1	50.0%*
O=[N+]([O-])c1ccc(Nc2nc(N3CCOCC3)nc(N3CCOCC3)n2)cc1	i
O=C(O)c1ccc2c(c1)C(=O)/C(=C\c1ccco1)C2=O	71.0%*
Cc1ccc(/C=C2/SC(=Nc3ccccc3)NC2=O)c(C)c1	35.0%*
Cc1ccc(NCC(O)COc2ccccc2)cc1C (configuration not stated)	35.0%*
COC(=O)C1=C(NC(=O)c2cc(C)cc(C)c2)CCS1	50.0%*
Cc1ccc(F)c(-c2ncccc2C(=O)N2CCCC2)c1	i
O=C1C(Br)=C(Br)C(=O)c2ccccc21	i
O=C(NC1CCCCC1)O[C@@H]1CO[C@H]2[C@@H]1OC[C@@H]2n1nnnc1-c1ccccc1	39.0%*
O=C(O)C1CC=CCC1C(=O)Nc1ccccc1 (configuration not stated)	i
CC(C)(C)c1ccc(S(N)(=O)=O)cc1	i
Cc1cc(Cl)ccc1OCC(=O)Nc1ccccc1I	i
O=C(Nc1ccccc1C(=O)NCc1ccccc1)c1ccc(CN2CCOCC2)cc1	i
Cc1cc(NC(=O)c2cccs2)nc2c1c(=O)oc1ccccc12	i
Cc1cc(C)c(S(=O)(=O)n2cnc3ccccc32)c(C)c1	i
CC(=O)N(CN1C(=O)c2ccccc2C1=O)c1cc(C)ccc1C	i
SMILES	ST2 inh
COCCCNC(=O)c1ccc(NC2=NC3CS(=O)(=O)CC3S2)cc1 (configuration not stated)	i
Cc1cc(C(=O)NC2CC(=O)N(Cc3ccccc3C(F)(F)F)C2)n[nH]1 (configuration not stated)	i
CCOC(=O)C1=C(c2ccccc2)NC(SCC(N)=O)=C(C#N)C1c1ccco1 (configuration not stated)	i
C=CCn1c(SCC(=O)N2CCN(CCO)CC2)nc2sc(C)c(C)c2c1=O	i
CCOc1ccc(C2C(=O)c3ccccc3C2=O)cc1	i
COc1ccc(/C=C2\N=C(c3cccc(C)c3)OC2=O)c(OC)c1OC	48.0%*
CCN1C(=O)CSc2ccc(C(=O)NCc3c(F)cc(F)cc3F)cc21	i
CC(C)(C)C(=O)Nc1ccc(F)c(F)c1	i
O=C(c1ccc(F)cc1)N(Cc1ccccc1)Cc1ccccc1	i
COC(=O)[C@@H]1Cc2ncn(Cc3ccc(OC)cc3)c2CN1C(=O)c1ccc(OC)cc1	i
CC(C)(C)C(C)(O)C#CCN1CCCCC1 (configuration not stated)	i
C=CCN(C(=O)C1CCC(CNS(=O)(=O)c2cccc3nsnc23)CC1)c1ccccc1 (configuration not stated)	i
O=[N+]([O-])c1nn(-c2ccccc2)[n+]([O-])c1N1CCCCCC1	i
COc1ccc(Cl)cc1/C=C1/NC(=O)NC1=O	i
Cc1ccc(-c2nc3cc(Cl)ccc3o2)cc1NC(=O)c1ccco1	i
CCOC(=O)C(C)(C)Sc1nc2c(c(=O)n1-c1ccc(Br)cc1)SCC2	i
Cc1nc(-c2ccc([N+](=O)[O-])cc2)cs1	i
Cc1ccc(NC(=O)c2ccc(Cl)cc2Cl)cc1[N+](=O)[O-]	i
COc1ccc(CNC(=O)[C@H]2O[C@H](CCN3CCN(c4ccccc4)CC3)CC[C@@H]2O)cc1	i
COc1ccc(C(=O)CSc2nnc(C(O)c3ccccc3)n2-c2ccccc2)cc1 (configuration not stated)	i
C=CCO[C@@H]1CCN2C(=O)c3cc(-c4cccc(C)c4C)ccc3NC(=O)[C@H]12	i
Cc1ccc2c(c1)N(CC(=O)NCc1ccccn1)C(=O)CO2	i
O=C(C1CCCN1Cc1ccccc1)N1C[C@H]2CC=CC[C@H]2C1 (some centres not stated)	i
CCSc1nc2c(c(=O)n1-c1ccc(C)cc1)SCC2	33.0%*!
O=C(c1ccccc1)c1cc(Br)ccc1O	i
COC(=O)[C@@H]1Cc2ncn(Cc3ccc(Cl)cc3)c2CN1C(=O)c1ccccc1OC	i
O=C(NCc1ccc2c(c1)OCO2)c1ccccc1C(=O)NCc1ccc2c(c1)OCO2	i
